Molecules are shown by their SMILES. Active and inactive are the calls of the source. The calls were made as follows: active = hit-call score of the fitted dose curve at least 0.9, where 1 is the maximum; inactive = score below 0.9.

This assay is described as follows: ATG_CRE_CIS: Attagene CIS-FACTORIAL HepG2 Assay for human cAMP Responsive Element (CRE) binding protein 3 (AID 2282926). Conditions: HepG2 CRE cis-reporter, Attagene multiplexed mRNA; actives raise or lower the signal. As for the experimental part: ATG_CIS is a cell-based, multiplexed-readout assay that uses HepG2, a human liver cell line, with measurements taken at 24 hours after chemical dosing in a 24-well plate.ATG_CRE_CIS is one of 52 assay component(s) measured or calculated from the ATG_CIS assay. It is designed to make measurements of mRNA induction, a form of inducible reporter, as detected with fluorescence intensity signals by Reverse transcription polymerase chain reaction (RT-PCR) and Capillary electrophoresis technology.Data from the assay component ATG_CRE_CIS was analyzed into 1 assay endpoint. This assay endpoint, ATG_CRE_CIS, was analyzed with bidirectional fitting relative to DMSO as the negative control and baseline of activity. Using a type of inducible reporter, measures of mRNA for gain or loss-of-signal activity can be used to understand the reporter gene at the transcription factor-level as they relate to the gene CREB3. Furthermore, this assay endpoint can be referred to as a primary readout, because this assay has produced multiple assay endpoints where this one serves a reporter gene function. To generalize the intended target to other relatable targets, this assay endpoint is annotated to the dna binding intended target family, where the subfamily is basic leucine zipper.
Human liver HepG2 cells are transiently transfected with multiple reporter transcription units (MRTUs) in 6-well plates using FuGene 6 reagent (Roche; 3 ml FuGene/1 mg DNA). The MRTU constructs are regulated by a cis-regulating element (promoter). […] A major difference between the CIS and TRANS system is that in CIS activities of endogenous TFs are measured, whereas the TRANS assay evaluates changes in activities of exogenous, chimeric NR-Gal4 proteins. […] At the end of 24 hour incubation, total RNA was isolated using TriZol reagent (Invitrogen). The isolated RNA is then reverse-transcribed using oligo(dT) primer and Mo-MLV reverse transcriptase (Invitrogen) with DNAse I (Ambion) treatment for 30 min. The one-tenth of the produced cDNA was amplified by PCR using Taq DNA polymerase (Invitrogen) and two reporter sequence-specific primers. The PCR products were fluorescently labeled by primer extension with 6-arboxyfluorescein (6-FAM) 5'-labeled reporter sequence-specific primer (2 min at 95 C, 20 s at 68 C and 10 min at 72 C) and these products were digested with 5U of HpaI (New England Biolabs) for 2h at 37 C. The fragments were purified using Qiaquick PCR columns (Qiagen), analyzed on an ABI 3130xL genetic analyzer (Applied Biosystems) with peak positions identified by using a set of X-rhodamine (ROX)-labeled MapMarker1000 molecular weight standards (BioVentures). The raw capillary electrophoresis data was processed using Attagraph software (Attagene).
With `CCN(CC)C(=O)N(CC)CC`, the call was inactive. `CCCOC(=O)c1c(Cl)c(Cl)c(Cl)c(Cl)c1C(=O)OCCC`: the AC50 (commonly the concentration at which the activity in the assay is half-maximal) is 171 µM (active). Consider `CCCCCCCCc1ccc(S(=O)(=O)O)cc1`, for which the AC50 was 19.7 µM (active).

On to `CC(=O)c1ccccn1`, for which the compound was classed as inactive. With `C#CC(C)(O)CC(C)C` (stereo not given), the call was inactive. As to `COCCOC(=O)c1ccccc1C(=O)OCCOC`, the compound was classed as inactive. Still for that read-out and setting: under `CCCCCCCCCCCCCCCC(=O)OC/C=C(C)/C=C/C=C(C)/C=C/C1=C(C)CCCC1(C)C` stands “inactive”; under `CCOc1ccc(N=Nc2ccc(C=Cc3ccc(N=Nc4ccc(OCC)cc4)cc3S(=O)(=O)O)c(S(=O)(=O)O)c2)cc1`, “inactive”; under `CCCSc1ccc2nc(NC(=O)OC)[nH]c2c1`, “inactive”. The same measure, in the same setting: to `CCCCCCCCCCCCN1CCCCCC1=O` belongs “inactive”; to `CCCC1O[C@@H]2C[C@H]3[C@@H]4CCC5=CC(=O)C=C[C@]5(C)[C@H]4[C@@H](O)C[C@]3(C)[C@]2(C(=O)CO)O1` (stereo not given in full), “inactive”; to `CCOc1ccc(NC(=O)CC(C)=O)cc1`, “inactive”. `COc1ccc(N=Nc2cc(C)c(N=Nc3ccc(S(=O)(=O)O)cc3)cc2OC)cc1`: the concentration at half-maximal activity (AC50) is 19.8 µM (active). As to `CC(C)=CCCC(C)CCOC=O` (stereo not given), the compound was called inactive. With `CC=Cc1ccc(OC)c(OC)c1`, the result was inactive.

As for `CC(=O)O[C@@H]1C[C@@H]2CC[C@@]1(C)C2(C)C`, the outcome was inactive. Still for that read-out and setting: under `CN(C)c1cccc(O)c1` stands “inactive”; under `CCc1ccc(O)c(OC)c1`, “inactive”; under `CCN(CCN)c1cccc(C)c1`, “inactive”. On the same count and under the same terms, under `COc1cccc(OC)c1O` stands “inactive”; under `OC[C@H]1O[C@@H]2O[C@H]3[C@H](O)[C@@H](O)[C@@H](O[C@H]4[C@H](O)[C@@H](O)[C@@H](O[C@H]5[C@H](O)[C@@H](O)[C@@H](O[C@H]6[C@H](O)[C@@H](O)[C@@H](O[C@H]7[C@H](O)[C@@H](O)[C@@H](O[C@H]8[C@H](O)[C@@H](O)[C@@H](O[C@H]9[C@H](O)[C@@H](O)[C@@H](O[C@H]1[C@H](O)[C@H]2O)O[C@@H]9CO)O[C@@H]8CO)O[C@@H]7CO)O[C@@H]6CO)O[C@@H]5CO)O[C@@H]4CO)O[C@@H]3CO`, “inactive”. Same read-out and setting: under `CCCC(=O)OC(C)(C)Cc1ccccc1` stands “inactive”. As for `CCCC(=O)C(CC)Sc1ccoc1C` (stereo not given), the AC50 was 25.7 µM (active). Take `CC1CC(O)CC(C)(C)C1` (stereo not given): the result was inactive.

In the case of `C=CC(=O)OCCC#N`, the outcome was inactive. Still for that read-out and setting: to `OCC#CCO` belongs “inactive”; to `COC(C)(C)CC(C)=O`, “inactive”; to `CC(C)(C)C1=CC(=O)C(C(C)(C)C)=CC1=O`, “inactive”. Same read-out and setting: to `NCC1CCCC(CN)C1` (stereo not given) belongs “inactive”; to `CC(C)NCC(O)COc1ccc(CC(N)=O)cc1` (stereo not given), “inactive”; to `COC(=O)c1ccc([N+](=O)[O-])cc1`, “inactive”. On the same count and under the same terms, to `CCCC(C)=O` belongs “inactive”; to `OCCc1ccccc1`, “inactive”; to `CCC1(c2ccccc2)C(=O)NCNC1=O`, “inactive”.

As for `CCOC(=O)C(C#N)=C(c1ccccc1)c1ccccc1`, the AC50 is 63 µM (active). As for `CC1(C)CCC[C@]2(C)[C@H]3CCO[C@]3(C)CC[C@@H]12`, the compound was classed as inactive. Still for that read-out and setting: to `Cc1ccc(C)o1` belongs “inactive”; to `COC(C)(C)CCO`, “inactive”; to `CCCCCCC(CO)CCCC` (stereo not given), “inactive”. On the same count and under the same terms, to `CC/C=C\CCOC(=O)CC` belongs “inactive”.

Values taken from PubChem BioAssay (EPA / NIEHS).
